About 83,000 compounds went through this panel and 20% of them were active in at least one assay; those are over-represented in the sample as a whole.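 Step 1: grow cells in 96-well plates. Step 2: add test compound at a single concentration. Step 3: incubate 48 h. Step 4: record percent growth.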 Activity calls are given as the source filed them. The calls were made as follows: active = growth percent below 10; inactive = the rest.
The molecules below were run on SF-268 CNS (assay: NCI-60 one-dose screen, 48 h (100 = growth as untreated, 0 = no growth, -100 = all killed)). Conditions: 10 µM unless noted.

| Compound | growth |
| --- | --- |
| C=C1C(=O)O[C@H]2[C@H]1CC/C(COC(=O)NCCc1c[nH]c3ccccc13)=C\CC[C@@]1(C)O[C@@H]21 | 62.3% (inactive) |
| C/C(=N\Nc1cc(C)c2ccccc2n1)c1ccccn1 | -6.64% (active) |
| COC(=O)CNc1nc(N(C)O)nc(N(C)O)n1 | 34.3% (inactive) |
| Cc1ccc(-c2nc([P+](c3ccccc3)(c3ccccc3)c3ccccc3)c(N3C[C@H]4C[C@H](C3)c3cccc(=O)n3C4)o2)cc1 | 91.1% (inactive) |
| COC(=O)[C@]12CC[C@@H](C)[C@H](C)[C@@H]1C1=CC[C@@H]3[C@@]4(C)CC(=O)[C@H](OC(=O)c5ccco5)[C@@]5(C)COC(=C45)C[C@@]3(C)[C@]1(C)CC2 | 40.7% (inactive) |
| COc1ccc(/C=C/C(=O)NCC(C)O)cc1 (stereo not drawn) | 94% (inactive) |
| Cc1nn(-c2ccc(Cl)cc2)c(=O)n1CCn1cnc2ccccc21 | 107% (inactive) |
| CN1CCN(CCOc2ccc(-c3cnc4c(-c5ccccc5F)cnn4c3)cc2)CC1 | 63.9% (inactive) |
| O=C(NO)c1ccc(Cn2c(=O)n(-c3ccccc3)c(=O)c3ccccc32)cc1 | 43.9% (inactive) |
| COc1cccc2c1C(=O)c1c(O)c3c(c(O)c1C2=O)C[C@@](O)(C(=O)CO)C[C@@H]3OC1C[C@H](N)[C@H](O)[C@H](C)O1 (stereo partly drawn) | -31.7% (active) |
| CCC(CC)C(=O)OC(C)COc1ccc(C(C)(C)C)cc1 (stereo not drawn) | 99.1% (inactive) |
| Nc1ccc(Cl)cn1 | 100% (inactive) |
| CN1CCN(CCOc2ccc(-c3cnc4c(-c5cccc(F)c5)cnn4c3)cc2)CC1 | 80.4% (inactive) |
| CCCC1CCCCN1C(=O)OCC(C)C (stereo not drawn) | 96.1% (inactive) |
| O=S(=O)(NCCNc1cc(-c2cn(-c3ccccc3)nc2-c2cccc(O)c2)ccn1)c1cccc(F)c1 | 54.9% (inactive) |
| Cc1cccc(C)c1NC(=O)CSC(=S)N1CCCCC1 | 96% (inactive) |
| O=C(/C=C/c1cccc(O)c1)c1ccccc1O | 94.2% (inactive) |
| O=C(NO)c1ccc(Cn2c(=O)n(CCc3ccc(O)cc3)c(=O)c3ccccc32)cc1 | 59.2% (inactive) |
| COc1ccc(O)c(-c2cc(-c3ccc(Cl)cc3)c(C#N)c(=O)[nH]2)c1 | 85.2% (inactive) |

| Compound | growth |
| --- | --- |
| CCC(=O)c1c(C)[nH]c(C)c1C | 90.7% (inactive) |
| COc1cc(-c2cc3ncccc3c3nc(OCCN(C)C)c4cccnc4c23)cc(OC)c1OC | 23.1% (inactive) |
| O=C(/C=C/c1cccc2ccccc12)Nc1ncc(Cc2ccccc2)s1 | 50.8% (inactive) |
| CC(C)/C=C/CC[C@](C)(O)[C@H]1CC[C@]2(C)[C@@H]1CC[C@@H]1[C@@]3(C)C/C(=C/c4cccc(C(F)(F)F)c4)C(=O)C(C)(C)[C@@H]3CC[C@]12C | 93.3% (inactive) |
| O=C(NCN1C(=O)c2cccc3cccc(c23)C1=O)N1CCC(Cc2ccccc2)CC1 | 100% (inactive) |
| COc1cnc2c(c1)C(=O)c1c-2n(CCCNCCN2CCOCC2)c(=O)c2cc([N+](=O)[O-])ccc12 | 12.3% (inactive) |
| CCCCCCCC(=O)SCC/C=C/[C@@H]1CC(=O)NCc2cccc(n2)CN(Cc2ccc3ccccc3c2)CC(=O)N[C@@H](C(C)C)C(=O)O1 | 61.1% (inactive) |
| Fc1ccc2nc(-c3cc(-c4ccc5c(c4)OCO5)n[nH]3)[nH]c2c1 | 77.5% (inactive) |
| Cn1cc(-c2nc(-c3cn(C)c4ncccc34)cs2)c2cc(F)ccc21 | 52.2% (inactive) |
| NCCn1cc(-c2nc(-c3c[nH]c4ncccc34)cs2)c2ccccc21 | 84.7% (inactive) |
| COc1ccc(-c2cc(-c3c(C)oc4cc5occc5c(OC)c4c3=O)nc(N)c2C#N)cc1OC | 65.1% (inactive) |
| CN(C)c1ccc(N)c2ccccc12 | 77% (inactive) |
| CN(C)CCCCC(C(=O)CBr)(c1ccccc1)c1ccccc1 | 48.7% (inactive) |
| O=C1Nc2ccccc2/C1=C/c1cn(CCCn2c3ccccc3c(=O)c3ccccc32)c2ccccc12 | 79.2% (inactive) |
| C=C(C)[C@@H]1CC[C@]2(C=NCCCNCCCCNCCCN)CC[C@]3(C)[C@H](CC[C@@H]4[C@@]5(C)CCCNC(C)(C)[C@@H]5CC[C@]43C)[C@@H]12 | 102% (inactive) |
| CCCCn1c(-c2ccc(O)cc2)cn2c3c(=O)[nH]c(=O)n(C)c3nc12 | 86.3% (inactive) |
| Cc1nn(-c2ccc(Br)cc2)c2nc3[nH]c(=O)[nH]c(=O)c3nc12 | 110% (inactive) |
| Cc1cc2nc3c4cc(N)ccc4n(CCN(C)C)c3nc2cc1C | 29.7% (inactive) |
| COc1ccc(-c2nc3c(c(C)nn3-c3ccc(F)cc3)c(=O)[nH]2)cc1 | 78.9% (inactive) |

— PubChem BioAssay (NCI)
